# Data from PubChem BioAssay AID1578 (Sanford-Burnham Center for Chemical Genomics, 2009).
# The whole screen tested about 290,000 compounds, of which about 3,000 (1%) were called active. The list comes from a sample in which actives are over-represented; it also holds similar structures and randomly drawn compounds. Unmarked numbers belong to inactive results. Cut-off read from the data, not from the text of the source: active = inhibition mostly above about 36% (no sharp cut-off); inactive = mostly below about 34%.
# Assay: NOD1 signaling inhibitors, primary screen, cell-based, luminescence, uHTS (AID 1578);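 note: HEK-293T reporter cells stimulated with the NOD1 agonist gamma-tri-DAP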
# Conditions: NOD1-driven NF-kB luciferase reporter cells, at 4 µM, hits give high values
row,SMILES,inhibition
1,COc1ccc(C(=O)Nc2sc3c(c2C(=O)O)CC(C)(C)OC3)cc1,-23.2%
2,Cc1ccsc1/C=N\NC(=O)Cn1nnc2ccccc21,-9.3%
3,COC(=O)C(C(=O)OC)C(CC(=O)c1ccc(C)cc1)c1cc(OC)c(OC)c(OC)c1 (centres undefined),-3.3%
4,CCOc1cc(/C=N\Nc2ncc(F)c(N3CCOCC3)n2)ccc1Oc1nc(Cl)ncc1F,19.9%
5,CCSc1nc2ccccc2n1CC(=O)N1CCCCC1,14.8%
6,CCOC(=O)Cc1nn(C(C)C)c(=O)c2ccccc12,-21.4%
7,Cc1cccc(/C=N/Nc2ccc3ccccc3n2)c1,63.5% (active)
8,Cc1[nH]n(-c2ccccc2)c(=S)c1C=NCCCN=Cc1c(C)[nH]n(-c2ccccc2)c1=S,88.7% (active)
9,CC(=O)Nc1ccc(OCc2cccc3ccccc23)cc1,29.7%
10,COC(=O)c1c(NC(C)=O)sc(C(=O)N2CCOCC2)c1C,-4.7%
11,COc1ccc(CCNC(=O)c2ccc3ccccc3n2)cc1OC,-14.9%
12,CC1CCc2c(c3ccccc3n2C(=O)CCl)C1 (centres undefined),74.2% (active)
13,Cc1ccc[n+](CC(=O)/C=C2\N(C)c3ccccc3C2(C)C)c1,27.4%
14,O=C(O)C1CCCN(S(=O)(=O)c2ccc(Cl)s2)C1 (centres undefined),-19.7%
15,COC(=O)C1CCN(C(=O)/C(C)=C\c2ccccc2)CC1,-32.2%
16,O=C(Cn1c(=O)oc2cc(S(=O)(=O)N3CCCC3)ccc21)Nc1ccc(C(F)(F)F)cc1,8.8%
17,CCOC(=O)c1c(C)[nH]c(C(=O)OC/C(O)=C(\C#N)c2nc3ccccc3[nH]2)c1C,-26.6%
18,CC1(C)CC(=O)c2sc(NC(=O)CCS(=O)(=O)c3ccccc3)nc2C1,71% (active)
19,CNC(=O)COC(=O)c1ccc(OCC(=O)Nc2ccccc2OC)c(OC)c1,-18.6%
20,CC1CC(C)CN(c2ncnc3c2cnn3-c2ccc(Cl)cc2)C1 (centres undefined),1.3%

row,SMILES,inhibition
1,CCOC(=O)N/N=C/c1c(C)nn(-c2ccccc2Cl)c1Cl,-46.5%
2,CC1CCc2nc(/C(C#N)=C/c3cccnc3)sc2C1 (centres undefined),-52.3%
3,O=C1CCC(C(=O)Nc2cccc3ccccc23)N1 (centres undefined),8.1%
4,CC1CC(=O)C2=C(C1)Nc1ccccc1N=C2 (centres undefined),11.1%
5,COc1cccc(NC(=O)c2ccccc2N2C(=O)C3C4C=CC(C5CC45)C3C2=O)c1 (centres undefined),-54.1%
6,CCN(C(=O)COC(=O)CSc1ccc([N+](=O)[O-])cc1)C1CCS(=O)(=O)C1 (centres undefined),-23.6%
7,CCOP(=O)(OCC)C1NC(=O)N(c2ccccc2)C1=O (centres undefined),-1.7%
8,COCCN(Cc1cc2cc3c(cc2nc1Cl)OCO3)C(C)=O,6.5%
9,Cn1c(SCC(=O)c2ccc(F)cc2)nnc1-c1ccccc1N,-7.5%
10,COc1ccc(Cn2c(C)c(C)c(C#N)c2NC(=O)Nc2ccc(F)cc2)cc1,-50%
11,COc1cccc2c1C(CO)N1C(C#N)C3CC(C(=O)O)C(C1C2)N3C (centres undefined),102% (active)
12,Brc1ccc2[nH]c3c(N4CCc5ccccc5C4)ncnc3c2c1,-5.4%
13,COc1ccc(CNC(=O)c2csc(Cc3ccc(Cl)cc3)n2)cc1,25.6%
14,COc1ccc(-c2csc(NC(=O)CN3C(=O)CCC3=O)n2)cc1,-30.6%
15,COc1cccc2cc(C(=O)NC(C)C3CCCO3)c(=O)oc12 (centres undefined),-27.3%
16,COc1ccc(C(=O)NCC(=O)OCC(=O)Nc2cc(OC)ccc2OC)cc1,-4.7%
17,CCOc1ccc(C(=O)NCC(=O)OCC(=O)N2C(C)CCCC2C)cc1 (centres undefined),-9.2%
18,COc1cccc2c1OC1(C)CC2NC(=O)N1c1cccc(C(=O)N2CCN(c3ccccn3)CC2)c1 (centres undefined),-17.8%
19,CC(OC(=O)c1ccco1)C(=O)NC1CCCC1 (centres undefined),-27.9%
20,COc1cc(SC)ccc1C(=O)Nc1ncc(C)s1,82.7% (active)

row,SMILES,inhibition
1,COC(=O)c1ccccc1C(=O)c1cccc2ccccc12,30.1%
2,Cn1c2ccccc2c(=O)c2ccc(C#CC3(N)CCCCC3)cc21,30.6%
3,Cc1ccc(CNC(=O)C2CC3Cn4c(nc5cc(C)c(C)cc54)C3N2C)o1 (centres undefined),-2.6%
4,COc1ccc(NC(=O)c2ccc(C)cc2)cc1,-19.2%
5,CCOC(=O)/C(=N/Nc1ccc(Cl)cc1)S(=O)(=O)c1ccccc1,-14.8%
6,c1ccc(CNc2nc(-c3cccs3)nc3ccccc23)nc1,-27.4%
7,Cc1ccc(COc2ccsc2C(=O)NNC(N)=S)cc1,-29.4%
8,O=C1CC(c2cc(F)ccc2F)c2cc3c(cc2N1)CCC3 (centres undefined),64.2% (active)
9,CCNC(=O)Nc1cc2nc(C)n(Cc3ccc(Br)cc3)c2nc1C,24.1%
10,Cc1cc(C(=O)COC(=O)c2ccccc2O)c(C)n1Cc1cccs1,99.2% (active)
11,COCC1CCN(C(=O)c2cc(COc3ccc(OC)c4ccccc34)on2)C1 (centres undefined),-73.2%
12,COc1cccc(NC(=O)CN2C(=O)COc3ccc(Cl)cc32)c1,26.8%
13,O=C(CN1CCc2ccccc2C1)Nc1cc(S(=O)(=O)N2CCOCC2)ccc1N1CCOCC1,-17.8%
14,COc1ccc(C(=O)N(CCc2ccccc2)Cc2ccccc2)c(OC)n1,-5.7%
15,CCC(SC1=NCCS1)C(=O)Nc1nnc(-c2ccccc2OC)s1 (centres undefined),-17.6%
16,Cc1nnc(NC(=O)c2c(-c3ccccc3)noc2C)s1,-0.4%
17,CCn1c(O)c(N=Nc2ccc3ccccc3n2)c2ccccc21,-7.9%
18,O=C(NC(=S)Nc1ncccn1)c1ccc(Cl)cc1Cl,-41.6%
19,O=C1CCCCC1Sc1nnc(-c2ccc3c(c2)OCO3)o1 (centres undefined),87.4% (active)
